VACV Venus inh = qHTS for Stage-Specific Inhibitors of Vaccinia Orthopoxvirus: Venus Reporter Primary qHTS; Vaccinia virus Venus reporter expression, fluorescence; Potency, µM (titrated, usually from 36.5 µM), actives largely listed as inhibitors; 330,000 tested, 0.46% active; AID 720580, 2013; calls by dose curve; tested in A549 cells; further: nearly all actives have a fitted effect of over 30% in size
Lassa entry inh = qHTS for Inhibitors of binding or entry into cells for Lassa Virus; Lassa virus pseudotype entry inhibition, cell reporter; Potency, µM (doses to about 37.9 µM), actives largely listed as inhibitors; 300,000 tested, 1.2% active; AID 540256, 2011; calls by dose curve; tested in HEK293 cells; further: nearly all actives have a fitted effect of over 50% in size
HCMV antiviral = qHTS Assay for inhibitors of the human cytomegalovirus (HCMV) | AID 1259415, 2018 | 410,000 tested, 4.5% active | HFF cells, HCMV-luciferase reporter, 72 h; stronger effect = lower value | activity change, negative = inhibition, % at 57.5 µM; in the data active means activity change below about -60%; inconclusive means no clear call, values can overlap the other calls; inactive means above about -39%
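Inhibition of viral replication was scored as loss of reporter luminescence in HFFs infected with HCMV-luciferase (MOI 1 PFU/cell) for 72 h; compounds tested at 2 doses, normalized to buffer and Salinomycin controls.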
Marburg entry inh = qHTS for inhibitors of binding or entry into cells for Marburg Virus. Marburg virus pseudotyped entry inhibition, cell reporter. Potency, µM (highest dose often 37.8 µM), actives largely listed as inhibitors. 300,000 tested, 1.8% active; calls by dose curve; tested in HEK293 cells
FMDV inh = High Throughput Screening for Foot and Mouth Disease Virus Antivirals | FMDV antiviral cell-based qHTS | Potency, µM (series often up to 57.9 µM), usual class: inhibitors | 410,000 tested, 1.2% active; calls by dose curve; tested in HEK293T cells; further: read-out not given here; nearly all actives have a fitted effect of over 45% in size
VACV mCherry inh = qHTS for Stage-Specific Inhibitors of Vaccinia Orthopoxvirus: mCherry Reporter Primary qHTS | Vaccinia virus mCherry reporter infection, fluorescence | Potency, µM (series often up to 36.5 µM), hits mostly inhibitors | 310,000 tested, 0.63% active | AID 720579, 2013; calls by dose curve; tested in A549 cells; further: nearly all actives have a fitted effect of over 35% in size
Numbers stand for hits; [ ] = dose if it differs, or a comment. Only some compounds are listed: those with a hit (about 6.5% of all), similar ones and a draw of the others.

For CC(C)(C)OC(=O)NCCCCCc1nnc(SCc2ccc(F)cc2)o1 the results were VACV Venus inh inactive[7.34 µM], Lassa entry inh inactive, HCMV antiviral -67, Marburg entry inh inconclusive, FMDV inh inconclusive and VACV mCherry inh inactive[7.34 µM].
Screening COc1ccccc1NC(=O)Cn1c(O)c(N=NC(=O)c2ccccc2O)c2ccccc21 returned HCMV antiviral -107 and FMDV inh inconclusive.
`NS(=O)(=O)c1ccc(NS(=O)(=O)c2ccc(NC(=S)Nc3ccccc3)cc2)cc1` gave VACV Venus inh inactive, Lassa entry inh inactive, HCMV antiviral inactive, Marburg entry inh inactive, FMDV inh inactive and VACV mCherry inh inactive.
`COc1ccc(C(C#N)=C2C=CC(=NO)C=C2)cc1` gave VACV Venus inh inactive[7.34 µM], Lassa entry inh inconclusive, HCMV antiviral inactive, Marburg entry inh inconclusive, FMDV inh inactive and VACV mCherry inh inactive[7.34 µM].
`CCn1c(SCC(=O)c2cc(C)ccc2C)nc2cc(S(=O)(=O)N3CCOCC3)ccc21` gave VACV Venus inh inactive, Lassa entry inh inactive, HCMV antiviral -63, Marburg entry inh inconclusive, FMDV inh inactive and VACV mCherry inh inactive.
For COc1cc(C(=O)N(Cc2cc3ccc(C)cc3nc2N(C)C)C2CC2)cc(OC)c1OC the results were VACV Venus inh inactive, FMDV inh inactive and VACV mCherry inh inactive.
COC(=O)c1ccc(Cn2cnc3nc4c(cc3c2=O)CCCC4)cc1 was read as VACV Venus inh inactive, Lassa entry inh inactive, HCMV antiviral inactive, FMDV inh inactive and VACV mCherry inh inactive.
Screening CCc1ccc(NC(=O)CSC2=C(C#N)C(c3ccco3)C3=C(CCCC3=O)N2)cc1 (stereo unspecified) returned VACV Venus inh inactive, Lassa entry inh inconclusive, HCMV antiviral inactive, Marburg entry inh inactive, FMDV inh inactive and VACV mCherry inh inactive.
For CSc1cccc(Nc2cc(C(=O)NCCCN(Cc3ccccc3)C(C)C)c3ccccc3n2)c1 the results were VACV Venus inh inactive, Lassa entry inh inconclusive, HCMV antiviral -103.8, FMDV inh inconclusive and VACV mCherry inh inconclusive.
Screening CC(C)(C)OC(=O)NCCCCc1cn(CC(=O)N2CCN(C(=O)OC(C)(C)C)CC2)nn1 returned VACV Venus inh inactive, HCMV antiviral -79.6, FMDV inh inactive and VACV mCherry inh inactive.
Screening O=C1CCCc2oc3c(cc(NS(=O)(=O)c4ccc5c6c(cccc46)C(=O)N5)c4ccccc43)c21 returned VACV Venus inh inactive, Lassa entry inh inactive, HCMV antiviral inconclusive, Marburg entry inh 11.2µM, FMDV inh inactive and VACV mCherry inh inconclusive.
For O=C(CCCSc1nc2ccccc2[nH]1)N1CCN(c2ccc([N+](=O)[O-])cc2)CC1 the results were VACV Venus inh inactive, Lassa entry inh inactive, HCMV antiviral inactive, Marburg entry inh inactive, FMDV inh 18µM and VACV mCherry inh inactive.
Cc1ccc(Cn2cc(S(=O)(=O)c3cccc(Cl)c3)c(=O)c3cc(F)c(N4CCOCC4)cc32)cc1 was read as VACV Venus inh inactive, Lassa entry inh inconclusive, HCMV antiviral inactive, FMDV inh inactive and VACV mCherry inh inactive.
For CN(c1cccc(NC(=O)CN(c2ccc(C34CC5CC(CC(C5)C3)C4)cc2)S(C)(=O)=O)c1)S(C)(=O)=O the results were VACV Venus inh inconclusive, Lassa entry inh 7.3µM, Marburg entry inh 18µM and VACV mCherry inh inconclusive.
Screening CN(C)c1ccc(NC(=O)Cn2cc3c(n2)CCCC3)cc1 returned VACV Venus inh inactive, HCMV antiviral -99, FMDV inh inactive and VACV mCherry inh inactive.
Screening Fc1ccc(NC(=S)Nc2ccc(Cl)cc2)cc1 returned VACV Venus inh inactive, Lassa entry inh inactive, HCMV antiviral -78, Marburg entry inh inactive, FMDV inh inactive and VACV mCherry inh inactive.
For C[C@H](NC(=O)[C@@H]1Cc2ccccc2CN1C(=O)OC(C)(C)C)C(=O)NC1CCCCC1 the results were VACV Venus inh inactive, Lassa entry inh inactive, HCMV antiviral active, Marburg entry inh inactive, FMDV inh inactive and VACV mCherry inh inactive.
For Cc1ccc(S(=O)(=O)N2CCN(CCNC(=O)C(=O)NCc3ccccc3)CC2)cc1 the results were VACV Venus inh inactive, Lassa entry inh inactive, HCMV antiviral inactive, Marburg entry inh inactive, FMDV inh inactive and VACV mCherry inh inconclusive.
Screening C#CCn1c(C)cc(C)c(S(=O)(=O)c2ccccc2)c1=O returned VACV Venus inh inactive, Lassa entry inh inactive, HCMV antiviral inactive, Marburg entry inh inactive, FMDV inh inactive and VACV mCherry inh inactive.
CC(C)OC(=O)N(C)C[C@@H]1OCc2cnnn2CCCC(=O)N([C@@H](C)CO)C[C@H]1C was read as VACV Venus inh inactive, HCMV antiviral inactive, FMDV inh inactive and VACV mCherry inh inactive.
Screening CN(C)c1ccc(C(=O)N2CCCC(N3CCN(Cc4ccc5c(c4)OCO5)CC3)C2)cc1 (stereo unspecified) returned VACV Venus inh inactive, Lassa entry inh inactive, HCMV antiviral inactive, Marburg entry inh inactive, FMDV inh inactive and VACV mCherry inh inactive.
`CC1(C)N=C(SCC(=O)Nc2ccccc2)C(c2ccc(Cl)cc2)=N1` gave VACV Venus inh inactive, Lassa entry inh inconclusive, HCMV antiviral -66, Marburg entry inh inconclusive, FMDV inh 18µM and VACV mCherry inh inconclusive.
`COc1cccc(C(=O)Oc2c(Br)cc(Br)cc2/C=N/NC(=O)c2cc(C)[nH]n2)c1` gave VACV Venus inh inconclusive, HCMV antiviral -96.8, FMDV inh inactive and VACV mCherry inh inconclusive.
COc1ccccc1-c1cc(C(F)(F)F)nc(S(=O)(=O)CCCC(=O)N2CCCCC2C)n1 (stereo unspecified) was read as VACV Venus inh inactive, Lassa entry inh inconclusive, HCMV antiviral inactive, Marburg entry inh inconclusive, FMDV inh 7.9µM and VACV mCherry inh inactive.
Screening CCOC(=O)C1=CCN(S(=O)(=O)c2cccc(Cl)c2)C1c1cccc(Cl)c1 (stereo unspecified) returned HCMV antiviral inactive.
CCOC(=O)[C@]12Cc3cc(C)ccc3[C@H]1N(Cc1ccccc1)C(=O)c1cc(OC)ccc12 was read as VACV Venus inh inconclusive, HCMV antiviral inactive, FMDV inh inconclusive and VACV mCherry inh inactive.
For CC(=O)c1ccc(N2CCN(C(=S)Nc3ccc(Oc4ccccc4)cc3)CC2)cc1 the results were VACV Venus inh inactive, Lassa entry inh inconclusive, HCMV antiviral -63, Marburg entry inh inconclusive, FMDV inh inactive and VACV mCherry inh inconclusive.
For CCN(C(=O)Cn1cnc2c1c(=O)n(C)c(=O)n2C)C1CCS(=O)(=O)C1 (stereo unspecified) the results were HCMV antiviral inactive and FMDV inh inactive.
Screening COc1ccc(NC(=O)Cc2ccccc2F)cn1 returned VACV Venus inh inactive, Lassa entry inh inconclusive, HCMV antiviral inactive, Marburg entry inh inactive, FMDV inh inactive and VACV mCherry inh inactive.
For CSc1ccc(CN2C(=O)C(C)ON=C2c2ccccc2F)cc1 (stereo unspecified) the results were VACV Venus inh inactive, HCMV antiviral -98.5, FMDV inh inactive and VACV mCherry inh inactive.
For N#CC1=C(N)Oc2cc(N)ccc2C1c1ccc(Cl)cc1 (stereo unspecified) the results were VACV Venus inh inactive, Lassa entry inh inconclusive, HCMV antiviral inactive, Marburg entry inh inconclusive, FMDV inh inactive and VACV mCherry inh inconclusive.
For CCN1CCN(C(c2cccs2)C(C)NC(=O)CC(C)C)CC1 (stereo unspecified) the results were VACV Venus inh inactive, Lassa entry inh inactive, HCMV antiviral inactive, Marburg entry inh inactive, FMDV inh inactive and VACV mCherry inh inactive.
CCC(C)Sc1cc(-c2nc3ccc(C)cn3c2NCc2ccccc2)ccc1OC (stereo unspecified) was read as VACV Venus inh inconclusive, HCMV antiviral -77, FMDV inh 16µM and VACV mCherry inh 10µM.

Source: PubChem
